Assay results reported in ChEMBL document CHEMBL3988442, “University of Dundee, Small-Polar-MMV Screening Library” (2021).
For some of these results: Measured potencies and affinities stand elsewhere.

Tests used:
Design in all cases: scale not given: direction of the effect not stated beside the values
[1] = target: Protein translocase subunit SecA (Escherichia coli (strain K12)) (UniProt P10408); assay: Assay to Identify E. coli SecA ATPase Inhibitors; assay type: functional; details: 30 µM
[2] = target: T1, Ubiquitin-activating enzyme e1, putative (Leishmania donovani (strain BPK282A1)) (UniProt E9BSI1); assay: Leishmania donovani Ubiquitin Activating Enzyme (LdE1); assay type: functional; details: 30 µM
T1 sequence (whole entry): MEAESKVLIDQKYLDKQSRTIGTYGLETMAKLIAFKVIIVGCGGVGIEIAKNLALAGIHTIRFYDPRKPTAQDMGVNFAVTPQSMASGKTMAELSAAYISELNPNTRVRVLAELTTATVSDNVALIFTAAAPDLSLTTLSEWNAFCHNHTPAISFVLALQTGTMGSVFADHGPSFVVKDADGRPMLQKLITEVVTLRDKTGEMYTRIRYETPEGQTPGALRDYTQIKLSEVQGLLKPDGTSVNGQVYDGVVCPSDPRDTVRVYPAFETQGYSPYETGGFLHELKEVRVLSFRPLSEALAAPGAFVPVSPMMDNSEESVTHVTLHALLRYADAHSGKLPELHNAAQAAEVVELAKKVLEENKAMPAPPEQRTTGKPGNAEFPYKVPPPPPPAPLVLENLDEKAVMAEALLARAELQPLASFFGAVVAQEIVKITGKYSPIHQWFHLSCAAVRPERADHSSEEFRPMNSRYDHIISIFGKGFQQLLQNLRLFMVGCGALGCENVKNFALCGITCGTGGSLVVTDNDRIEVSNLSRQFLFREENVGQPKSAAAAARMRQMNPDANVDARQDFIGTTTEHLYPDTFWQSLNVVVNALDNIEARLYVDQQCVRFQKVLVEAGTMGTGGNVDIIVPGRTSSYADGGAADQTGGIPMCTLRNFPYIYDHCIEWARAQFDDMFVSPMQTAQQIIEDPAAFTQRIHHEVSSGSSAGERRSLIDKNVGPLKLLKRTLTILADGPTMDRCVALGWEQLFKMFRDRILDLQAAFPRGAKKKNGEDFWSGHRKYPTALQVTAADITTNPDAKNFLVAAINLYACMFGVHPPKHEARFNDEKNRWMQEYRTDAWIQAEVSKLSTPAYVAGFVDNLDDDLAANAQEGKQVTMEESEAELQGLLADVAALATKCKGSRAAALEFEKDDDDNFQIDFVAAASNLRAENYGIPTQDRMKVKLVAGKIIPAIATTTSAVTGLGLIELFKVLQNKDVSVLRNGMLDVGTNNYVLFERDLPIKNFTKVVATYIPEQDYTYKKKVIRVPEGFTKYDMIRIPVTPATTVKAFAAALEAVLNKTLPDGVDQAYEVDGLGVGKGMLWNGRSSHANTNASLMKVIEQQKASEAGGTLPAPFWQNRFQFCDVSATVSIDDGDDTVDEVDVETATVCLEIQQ

[3] = target: AMP-activated protein kinase, AMPK (Homo sapiens) (UniProt P54646+O43741+P54619+Q9UGJ0+Q9Y478+Q13131+Q9UGI9); assay: AMP-dependent Kinase enzyme assay. An in vitro enzyme assay that detects ADP turnover that is directly proportional to AMPK activity. This uses naive AMPK that is activated during the assay with MK-8722; assay type: functional; details: 30 µM
[4] = target: Sialic acid-binding Ig-like lectin 9 (Homo sapiens) (UniProt Q9Y336); assay: Hs-Siglec9 ALPHAscreen SOP 20170721; details: 10 µM
Trypanosoma cruzi = assay: Trypanosoma cruzi phosphomannomutase and mannose-1-phosphate guanylyltransferase assay; assay type: functional; details: 10 µM
[5] = target: T2, Arginase-2, mitochondrial (Homo sapiens) (UniProt P78540); assay: in vitro enzyme assay to detect the production of urea directly proportional to the activity of Arginase II; assay type: functional; details: 33.3 µM; further: in the data most compounds retested in dose-response had high values
T2 sequence (whole entry): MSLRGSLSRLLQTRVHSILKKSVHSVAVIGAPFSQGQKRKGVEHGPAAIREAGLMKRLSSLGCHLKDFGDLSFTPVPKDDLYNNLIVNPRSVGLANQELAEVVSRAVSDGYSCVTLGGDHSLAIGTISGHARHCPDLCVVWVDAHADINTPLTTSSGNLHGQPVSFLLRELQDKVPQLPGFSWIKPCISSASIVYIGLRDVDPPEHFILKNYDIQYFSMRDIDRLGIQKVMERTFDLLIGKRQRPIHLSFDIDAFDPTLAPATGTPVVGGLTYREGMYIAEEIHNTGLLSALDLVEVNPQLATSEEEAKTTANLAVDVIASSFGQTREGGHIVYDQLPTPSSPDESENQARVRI

[6] = target: T3, Proteasome subunit beta (Trypanosoma cruzi) (UniProt O96673); assay: Trypanosoma cruzi proteasome chymotrypsin-like activity (TcProtChymo) assay.; further: in the data most compounds retested in dose-response had high values; assay type: functional; details: 9.37 µM
T3 sequence (whole entry): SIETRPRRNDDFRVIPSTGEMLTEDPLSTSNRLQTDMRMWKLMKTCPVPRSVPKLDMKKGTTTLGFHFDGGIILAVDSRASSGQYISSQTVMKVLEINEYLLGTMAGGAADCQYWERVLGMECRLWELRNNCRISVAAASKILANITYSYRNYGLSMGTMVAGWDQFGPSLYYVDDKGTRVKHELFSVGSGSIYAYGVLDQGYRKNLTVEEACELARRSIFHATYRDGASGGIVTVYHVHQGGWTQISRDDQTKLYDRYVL

Homo sapiens = species: Homo sapiens; assay: To identify inhibition of the IFN signalling (Jak-Stat) pathway via expression of an eGFP reporter gene under the control of an IFN-stimulated response element (ISRE) containing MxA promoter.; assay type: functional; details: 30 µM
[7] = target: T4, Tyrosyl-tRNA synthetase, putative (Trypanosoma cruzi (strain CL Brener)) (UniProt Q4DSP6); assay: Trypanosoma cruzi tyrosyl tRNA synthetase (TcYRS) _High Tyrosine SOP; assay type: functional; details: 30 µM; further: in the data most compounds retested in dose-response had high values
T4 sequence (whole entry): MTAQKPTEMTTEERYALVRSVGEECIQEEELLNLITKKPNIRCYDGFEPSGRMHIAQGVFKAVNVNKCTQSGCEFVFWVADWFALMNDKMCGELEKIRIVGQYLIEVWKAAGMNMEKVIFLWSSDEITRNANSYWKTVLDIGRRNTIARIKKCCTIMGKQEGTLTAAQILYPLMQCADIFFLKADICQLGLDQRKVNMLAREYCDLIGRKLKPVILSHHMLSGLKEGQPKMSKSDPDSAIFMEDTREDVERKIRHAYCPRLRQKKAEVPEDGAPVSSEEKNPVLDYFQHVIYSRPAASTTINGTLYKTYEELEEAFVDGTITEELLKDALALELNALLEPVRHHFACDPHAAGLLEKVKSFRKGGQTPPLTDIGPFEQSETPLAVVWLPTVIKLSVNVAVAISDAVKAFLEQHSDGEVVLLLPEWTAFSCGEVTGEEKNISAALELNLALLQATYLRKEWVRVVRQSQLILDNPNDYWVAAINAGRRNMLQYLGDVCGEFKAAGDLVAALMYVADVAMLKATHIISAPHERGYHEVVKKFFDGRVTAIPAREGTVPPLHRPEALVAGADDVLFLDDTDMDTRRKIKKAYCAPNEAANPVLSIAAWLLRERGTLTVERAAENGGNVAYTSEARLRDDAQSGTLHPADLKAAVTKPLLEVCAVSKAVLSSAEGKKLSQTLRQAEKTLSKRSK

[8] = target: T4, Tyrosyl-tRNA synthetase, putative (Trypanosoma cruzi (strain CL Brener)); assay: Trypanosoma cruzi tyrosyl tRNA synthetase (TcYRS) SOP; assay type: functional; details: 30 µM
[9] = target: Chromo domain-containing protein 1 (Saccharomyces cerevisiae (strain ATCC 204508 / S288c) (Baker's yeast)) (UniProt P32657); assay: ScCHD-1 Enzyme Inhibition Assay; assay type: functional; details: 30 µM; further: in the data most compounds retested in dose-response had high values
Chain of Chromo domain-containing protein 1 (Saccharomyces cerevisiae (strain ATCC 204508 / S288c) (Baker's yeast)) (P32657 whole entry, the tested form may be a part): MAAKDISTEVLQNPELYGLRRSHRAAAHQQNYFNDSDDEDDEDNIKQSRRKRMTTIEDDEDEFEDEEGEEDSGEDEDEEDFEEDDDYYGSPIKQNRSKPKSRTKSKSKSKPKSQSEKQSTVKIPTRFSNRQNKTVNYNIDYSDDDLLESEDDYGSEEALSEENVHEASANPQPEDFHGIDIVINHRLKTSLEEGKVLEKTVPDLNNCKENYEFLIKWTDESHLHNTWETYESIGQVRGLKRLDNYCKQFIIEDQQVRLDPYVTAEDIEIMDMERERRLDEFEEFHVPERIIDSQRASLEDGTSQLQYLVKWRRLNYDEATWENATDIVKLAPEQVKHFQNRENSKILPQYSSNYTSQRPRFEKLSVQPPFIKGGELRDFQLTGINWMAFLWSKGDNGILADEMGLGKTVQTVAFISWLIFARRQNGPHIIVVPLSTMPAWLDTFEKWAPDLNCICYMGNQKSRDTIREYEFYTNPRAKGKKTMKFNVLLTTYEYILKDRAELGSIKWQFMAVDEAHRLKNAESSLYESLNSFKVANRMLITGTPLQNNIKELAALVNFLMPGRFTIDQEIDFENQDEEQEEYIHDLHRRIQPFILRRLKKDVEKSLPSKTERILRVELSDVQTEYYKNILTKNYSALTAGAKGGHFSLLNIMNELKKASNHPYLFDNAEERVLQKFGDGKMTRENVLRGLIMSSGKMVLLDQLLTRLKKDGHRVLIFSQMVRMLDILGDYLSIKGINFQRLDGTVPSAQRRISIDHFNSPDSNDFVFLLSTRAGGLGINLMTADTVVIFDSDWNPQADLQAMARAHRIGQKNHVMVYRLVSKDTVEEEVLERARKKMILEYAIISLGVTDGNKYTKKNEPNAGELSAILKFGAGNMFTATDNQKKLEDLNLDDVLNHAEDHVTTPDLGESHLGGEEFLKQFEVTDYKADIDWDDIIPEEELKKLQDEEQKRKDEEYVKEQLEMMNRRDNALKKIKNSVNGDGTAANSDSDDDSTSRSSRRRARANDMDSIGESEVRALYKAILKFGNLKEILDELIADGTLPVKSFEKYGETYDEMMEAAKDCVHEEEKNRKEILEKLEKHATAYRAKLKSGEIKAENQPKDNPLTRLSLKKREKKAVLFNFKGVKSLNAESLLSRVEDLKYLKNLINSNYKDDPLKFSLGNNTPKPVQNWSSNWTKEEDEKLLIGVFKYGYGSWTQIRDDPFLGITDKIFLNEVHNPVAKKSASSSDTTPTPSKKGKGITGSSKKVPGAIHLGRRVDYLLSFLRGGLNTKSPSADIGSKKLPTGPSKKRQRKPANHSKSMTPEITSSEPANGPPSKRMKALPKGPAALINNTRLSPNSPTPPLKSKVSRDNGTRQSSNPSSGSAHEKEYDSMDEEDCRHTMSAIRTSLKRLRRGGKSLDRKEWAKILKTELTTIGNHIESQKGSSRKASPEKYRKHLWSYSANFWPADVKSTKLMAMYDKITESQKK

Chain of Sialic acid-binding Ig-like lectin 9 (Homo sapiens) (Q9Y336 whole entry): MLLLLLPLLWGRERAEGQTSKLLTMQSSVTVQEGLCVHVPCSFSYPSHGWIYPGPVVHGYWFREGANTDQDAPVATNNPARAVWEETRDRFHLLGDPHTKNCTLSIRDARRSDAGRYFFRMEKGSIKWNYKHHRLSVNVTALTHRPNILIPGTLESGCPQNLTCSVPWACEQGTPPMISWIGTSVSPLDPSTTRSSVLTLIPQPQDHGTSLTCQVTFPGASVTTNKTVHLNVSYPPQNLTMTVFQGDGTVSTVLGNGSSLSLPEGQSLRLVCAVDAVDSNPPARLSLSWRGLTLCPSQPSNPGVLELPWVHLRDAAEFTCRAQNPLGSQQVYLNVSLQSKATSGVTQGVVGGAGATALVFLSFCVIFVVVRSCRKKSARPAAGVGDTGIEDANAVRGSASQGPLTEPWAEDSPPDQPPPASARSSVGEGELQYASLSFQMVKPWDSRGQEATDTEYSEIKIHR
Chain of Protein translocase subunit SecA (Escherichia coli (strain K12)) (P10408 whole entry): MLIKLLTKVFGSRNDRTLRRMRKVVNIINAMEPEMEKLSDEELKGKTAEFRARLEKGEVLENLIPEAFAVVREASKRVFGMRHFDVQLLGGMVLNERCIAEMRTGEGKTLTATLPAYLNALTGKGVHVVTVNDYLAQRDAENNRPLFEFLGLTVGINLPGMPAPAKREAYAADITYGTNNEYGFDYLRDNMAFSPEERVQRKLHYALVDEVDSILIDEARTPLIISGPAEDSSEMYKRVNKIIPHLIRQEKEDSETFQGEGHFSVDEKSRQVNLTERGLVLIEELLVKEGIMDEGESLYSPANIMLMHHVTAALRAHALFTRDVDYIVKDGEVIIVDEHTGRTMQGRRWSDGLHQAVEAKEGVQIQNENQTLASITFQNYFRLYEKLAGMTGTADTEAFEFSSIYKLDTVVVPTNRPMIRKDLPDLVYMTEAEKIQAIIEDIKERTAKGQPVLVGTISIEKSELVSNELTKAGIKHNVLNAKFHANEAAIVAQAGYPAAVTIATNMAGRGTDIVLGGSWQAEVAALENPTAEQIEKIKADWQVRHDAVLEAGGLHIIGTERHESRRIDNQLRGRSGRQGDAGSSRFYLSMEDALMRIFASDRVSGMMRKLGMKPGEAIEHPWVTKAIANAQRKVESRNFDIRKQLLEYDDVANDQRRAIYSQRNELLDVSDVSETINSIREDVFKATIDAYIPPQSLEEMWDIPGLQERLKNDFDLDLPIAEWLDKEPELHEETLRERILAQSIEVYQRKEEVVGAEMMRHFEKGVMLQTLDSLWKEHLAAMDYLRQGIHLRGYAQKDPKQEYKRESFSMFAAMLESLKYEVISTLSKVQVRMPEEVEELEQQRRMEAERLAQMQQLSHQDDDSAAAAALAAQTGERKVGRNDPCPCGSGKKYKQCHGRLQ

Structure (SMILES) | Percent Effect [1] | Percent Effect [2] | Percent Effect [3] | Percent Effect [4] | Percent Effect (Trypanosoma cruzi) | Percent Effect [5] | Percent Effect [6] | Percent Effect (Homo sapiens) | Percent Effect [7] | Percent Effect [8] | Percent Effect [9]
COc1cc(CN(C)C(=O)Cc2c(C)nn(C)c2C)ccc1OC(F)F | 3.46% | -9.72% | -6.03% | -7.7% | -5.15% | 3.09% | 20.2% | 55.5% | 5.26% | 10.3% | 0.343%
Clc1ccccc1C1(c2ccnc(-c3ccncc3)n2)CCNCC1 | -0.572% | 7.79% | 3.38% | 10.4% | -2.26% | -8.28% | 17% | 16.3% | 6.45% | 13.6% | 2.54%
Cn1ccnc1CN1CCN(Cc2cc(C#N)ccc2F)CC1 | -2.4% | 2.7% | 1.09% | -1.18% | -9.38% | 6.1% | 10.8% | 20% | 5.94% | 6.1% | 3.16%
Cc1cc(C)n(CC2CN(Cc3cccc(C(N)=O)c3)CCO2)n1 (stereo unspecified) | -2.43% | 16.2% | 8.27% | -0.119% | 4.69% | 8.75% | 20.7% | 18.8% | 7.92% | 20.7% | 97.6%
Cc1nc(C2CCCN2CC(=O)NCCc2ccsc2)no1 (stereo unspecified) | -2.17% | 16.2% | -10.4% | 13.2% | 5.11% | 3.51% | 10.4% | -5.59% | 6.93% | 18.3% | -8.06%
COCCN1C(=O)CC(N2CCN(c3ccc(F)cc3)CC2)C1=O (stereo unspecified) | 0.82% | 10.5% | 2.05% | -7.33% | -0.0974% | -1.18% | 10.3% | 14.5% | -3.19% | 5.2% | -4.78%
CCn1cnnc1C1CCN(C(=O)C(OC)c2ccccc2)CC1 (stereo unspecified) | -2.02% | 18.2% | 6.32% | -9.96% | 5.58% | -1.05% | 17.9% | -11% | 8.57% | 18.8% | -17.7%
O=C1COc2c(cccc2C(=O)N2CCCCC2Cn2cccn2)N1 (stereo unspecified) | -1.42% | 10.4% | 2.71% | 5.65% | -2.84% | 3.16% | 14.6% | 10.8% | 6.67% | 11.8% | -12.7%
CN1CC[C@H](c2ccccc2)[C@@H]2[C@H]1CCCCN2C(=O)c1cnccn1 | -2.95% | -4.05% | 7.03% | 1.21% | 3.75% | -5.34% | 10.8% | 3.3% | 4.3% | 3.9% | -14%
Cc1ccn(-c2ccccc2NCc2ccccn2)n1 | -1.21% | 0% | 23.2% | 4.37% | 3.13% | 2.27% | 0.532% | 2.69% | 4.3% | 10% | -1.77%
Cc1cc(C)n(CC2CCCN2C(=O)c2ccc3[nH]nnc3c2)n1 (stereo unspecified) | -4.12% | 5.48% | 5.75% | 0.134% | -2.35% | 5.46% | 14.4% | 4.89% | 1.07% | 10% | -3.11%
